Assay results from PubChem BioAssay AID1946 (Johns Hopkins Ion Channel Center, 2009).
Among all 2,400 compounds or so, about 180 (7.5%) were called active.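 Rule for the calls: active = readout below zero, meaning a drop past 3 SD under the dofetilide-free negative control mean; inactive = the rest.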 Only a selection was taken, and actives are over-represented in it overall.

The molecules below were run against Potassium voltage-gated channel subfamily KQT member 2 (Rattus norvegicus) (UniProt O88943) (assay: rat KCNQ2 channel inhibition by compounds alone, confirmation, counter-screen for hERG block protector project, cell-based, CHO, FluxOR thallium flux (AID 1946)). Settings: CHO-KCNQ2 cells, FluxOR thallium flux fluorescence; at 10 µM; hits give low values; zero marks the 3-SD hit cutoff.
Sequence of Potassium voltage-gated channel subfamily KQT member 2 (Rattus norvegicus) (O88943 whole entry, looked up): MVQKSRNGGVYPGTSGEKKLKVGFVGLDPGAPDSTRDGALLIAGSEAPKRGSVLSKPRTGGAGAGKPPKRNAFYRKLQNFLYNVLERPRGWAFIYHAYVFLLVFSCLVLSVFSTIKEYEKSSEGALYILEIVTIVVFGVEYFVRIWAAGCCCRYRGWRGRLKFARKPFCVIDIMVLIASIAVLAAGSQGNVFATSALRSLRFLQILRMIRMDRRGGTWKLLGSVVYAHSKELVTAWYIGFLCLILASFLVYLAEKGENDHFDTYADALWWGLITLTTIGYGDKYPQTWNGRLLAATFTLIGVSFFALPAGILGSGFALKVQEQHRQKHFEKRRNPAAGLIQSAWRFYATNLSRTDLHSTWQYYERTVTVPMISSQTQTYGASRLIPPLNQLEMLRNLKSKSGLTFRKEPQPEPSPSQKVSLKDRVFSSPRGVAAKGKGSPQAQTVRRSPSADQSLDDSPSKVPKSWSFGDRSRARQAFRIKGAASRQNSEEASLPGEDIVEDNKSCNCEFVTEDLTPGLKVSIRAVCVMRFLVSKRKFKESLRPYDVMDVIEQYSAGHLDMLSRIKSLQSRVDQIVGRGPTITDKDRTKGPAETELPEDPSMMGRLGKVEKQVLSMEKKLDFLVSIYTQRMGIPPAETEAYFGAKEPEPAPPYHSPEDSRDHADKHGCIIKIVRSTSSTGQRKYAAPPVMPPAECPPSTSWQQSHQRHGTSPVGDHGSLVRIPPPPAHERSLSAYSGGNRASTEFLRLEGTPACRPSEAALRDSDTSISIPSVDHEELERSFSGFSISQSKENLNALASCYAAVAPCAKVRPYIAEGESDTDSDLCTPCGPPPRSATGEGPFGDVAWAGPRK

SMILES	activity change vs negative control
S=c1nc(-c2ccc(Br)cc2)[nH]c2ccccc12	122% (inactive)
CCc1ccc(S(=O)(=O)NC(=S)NC2CCCCC2)cc1	83.7% (inactive)
CC(=O)Nc1ccc(S(=O)(=O)N2CCC(NC(=O)c3ccccc3)CC2)cc1	9.4% (inactive)
COc1cccc(C(=O)NNC(=O)C(=O)Nc2ccc(OC)cc2OC)c1	52.6% (inactive)
O=C1NC(=S)S/C1=C\c1ccc2ccccc2c1	75.1% (inactive)
CC(=O)Nc1ccccc1C(=O)C(=O)Nc1ccc(Cl)cc1	5.3% (inactive)
Cc1ccc(-c2nc3ccccc3c(=O)n2O)cc1	29.3% (inactive)
Cc1nn(C)c(C(=O)NC(=S)Nc2ccc([N+](=O)[O-])cc2)c1Cl	29.3% (inactive)
Cc1cccc(C(=O)NC(=S)NNC(=O)COc2c(C)cccc2C)c1	-13.3% (active)
C/C(=C/CCC(C)C1CCC2(C)C3CCC4C(C)(C)C(=O)CCC4(C)C3=CCC12C)C(=O)O (centres undefined)	4.1% (inactive)
CCN(CC)c1ccc(/C=c2\sc3nnc(-c4ccccc4Cl)n3c2=O)cc1	-3.9% (active)
Cn1c(=S)[nH]c2sc3c(c2c1=O)CCC(C(C)(C)C)C3 (centres undefined)	99.8% (inactive)
c1ccc(-c2csc(Nc3ccc4c(c3)OCCO4)n2)cc1	1.2% (inactive)
CCN(CC)c1ccc(NC(=S)NC(=O)c2cccs2)cc1	18.4% (inactive)
CC(C)OC(=O)c1c(NC(=O)c2ccco2)sc2c1CCCCC2	3.9% (inactive)
CC(C)(C)c1ccc(/C=C/C(=O)N2CCCCC2)cc1	32.8% (inactive)
O=C(NNC(=S)NC(=O)c1sc2ccccc2c1Cl)c1ccc(Cl)cc1	32.9% (inactive)
COc1ccc(-n2c(SCC#N)nnc2-c2cccnc2)cc1	-1.2% (active)
COc1ccc(NC(=S)NC(NC(=O)c2cccc3ccccc23)C(Cl)(Cl)Cl)c([N+](=O)[O-])c1 (centres undefined)	-0.3% (active)
C=CCn1c(SCc2ccc(C(=O)O)cc2)nc2sc(C)c(C)c2c1=O	68% (inactive)
CCCOc1ccc(C(=O)NNC(=S)NC(=O)c2ccccc2)cc1	-1.3% (active)
COc1cccc(C(=O)NNC(=O)C(=O)Nc2cccc(Cl)c2C)c1	83.6% (inactive)
Cc1ccc(-c2csc3nc[nH]c(=S)c23)cc1	62.4% (inactive)
CC(=O)c1cccc(NC(=O)NCc2cccs2)c1	8.1% (inactive)
CCCn1c(SCC(=O)N2CCN(C(C)=O)CC2)nc2sc3c(c2c1=O)CCC3	51.5% (inactive)

SMILES	activity change vs negative control
O=C(NC(=S)N1CCN(c2ccc(C(F)(F)F)cc2[N+](=O)[O-])CC1)c1cccs1	30.1% (inactive)
COc1cccc(-n2nc(C(=O)O)c3ccccc3c2=O)c1	25.1% (inactive)
O=S(=O)(Nc1ccc(O)c2ccccc12)c1ccc(F)cc1	1.7% (inactive)
O=C(COc1ccccc1)NC(=S)N1CCc2ccccc21	25.7% (inactive)
S=c1nc(COc2ccccc2)[nH]c2ccccc12	159% (inactive)
O=C(NC(=S)Nc1ccccn1)c1cc(-c2ccccc2)nc2ccccc12	19.4% (inactive)
CCOC(=O)NC(=S)Nc1ccc(C(C)(C)C)cc1Br	16.6% (inactive)
Cc1cccc2nc(-c3cccnc3)c(NCCC(C)C)n12	-23.5% (active)
O=C(Nc1nc2c(F)cc(F)cc2s1)C1COc2ccccc2O1 (centres undefined)	3.8% (inactive)
CCn1ncc(Cl)c1C(=O)NC(=S)Nc1ccccc1Br	51.3% (inactive)
C=Cc1ccc(Cn2c(=O)n(CCCOC)c(=O)c3sccc32)cc1	-5.9% (active)
CS(=O)(=O)N(CCc1ccccc1)CC(=O)N1CCN(c2ccc(F)cc2)CC1	1.7% (inactive)
CN1N=C(C(=O)N2CCc3c([nH]c4ccccc34)C2c2c(F)cccc2Cl)CCC1=O (centres undefined)	0.6% (inactive)
COC(=O)c1ccc(CSc2ncnc3sc(C)c(C)c23)o1	23% (inactive)
C=CCN(CC=C)C(=S)NC(=O)c1ccc(OC)cc1	31.6% (inactive)
O=C(NC(=S)NCCc1ccc(Cl)cc1)c1ccco1	23.7% (inactive)
CS(=O)(=O)N1CCC(C(=O)Nc2c(F)cccc2F)CC1	16.7% (inactive)
O=S(=O)(NC(=S)NC1CCCCC1)c1ccc(Cl)cc1	34.4% (inactive)
O=c1c2ccccc2nc(-c2ccc(Cl)c(Cl)c2)n1O	91.4% (inactive)
O=C(CCN1C(=O)/C(=C/c2cccs2)SC1=S)Nc1cccc(C(=O)O)c1	5.2% (inactive)
O=C(O)CSCc1c(F)cccc1Cl	-3.5% (active)
CN(Cc1ccccc1)C(=S)NC(=O)c1cccs1	31.2% (inactive)
O=C(NC(=S)N(CC1CCC1)CC1CCCO1)c1cccc([N+](=O)[O-])c1 (centres undefined)	63.2% (inactive)
OC(CNCCc1ccc(C(F)(F)F)cc1)COc1cccc2ccccc12 (centres undefined)	-18.2% (active)
O=[N+]([O-])c1ccc(S(=O)(=O)Nc2ccc(S(=O)(=O)N3CCCC3)cc2)cc1	-0.3% (active)

SMILES	activity change vs negative control
O=C(CN1C(=O)COc2ccccc21)NCCCN1CCOCC1	6.2% (inactive)
S=c1nc(SCc2ccccc2)[nH]c2ccccc12	95.4% (inactive)
COc1ccc(-c2csc(NC(=S)NC(=O)c3ccco3)n2)cc1	21.1% (inactive)
CCOc1ccc(NC(=S)NC(=O)c2ccco2)cc1	37.5% (inactive)
O=C(COc1ccc2ccccc2c1Br)Nc1cccnc1	0.9% (inactive)
COc1cccc(NC(=O)c2nn(-c3ccc(OC)cc3OC)c(=O)c3ccccc23)c1	15.7% (inactive)
Cc1ccc(S(=O)(=O)Nc2ccc(O)c3ccccc23)c(C)c1	-3.3% (active)
Cc1ccc(-c2onc3ccc(Cl)cc23)cc1	-2% (active)
COc1ccc(NC(=S)NC(=O)c2csnn2)cc1	81.7% (inactive)
COC(=O)Oc1ccc(/C=C/C(=O)OC(C)C)cc1OC(=O)OC	24.5% (inactive)
Cc1cc(C)cc(-n2ncc3c2CCCC3NC(=O)c2csnn2)c1 (centres undefined)	-0.8% (active)
CCCn1nnnc1NC(=O)c1cc(Cl)ccc1Cl	-2% (active)
O=C(Nc1nc2c(Br)cc(Br)cc2c(=O)s1)C1CCC1	40.8% (inactive)
COc1ccc(C(=O)CC(=O)C(=O)Nc2ccc(C)cc2Cl)cc1	39.7% (inactive)
CCCOc1ccc(OC(=O)c2ccc(Br)o2)cc1	20.9% (inactive)
Cc1ccc(OCc2ccoc2C(=O)O)cc1C	45.7% (inactive)
COc1cc(NC(=O)c2ccccc2)c(OC)cc1NC(=O)Cc1ccc(Br)cc1	26.8% (inactive)
COCCCNC(=O)CCc1nnc(Cc2ccc(-c3ccccc3)cc2)o1	26.3% (inactive)
C/C(=N\NC(=O)c1cc2ccccc2cc1O)c1cc2ccccc2o1	112% (inactive)
COc1cc(/C=C/C(=O)O)ccc1OS(=O)(=O)c1cc(C)ccc1C	13.1% (inactive)
O=C(COc1ccccc1)Nc1ccc(F)cc1	0.6% (inactive)
O=C(NCc1cccs1)C1CCC(CNS(=O)(=O)c2cccs2)CC1 (centres undefined)	-0.3% (active)
Cc1cccc(C(=O)NC(=S)NNC(=O)c2ccc(Cl)cc2)c1	-7.1% (active)
Cc1cc(C)c2nc(NC(=O)CN3C(=O)NC4(CCCC4)C3=O)sc2c1	18.8% (inactive)
ON/C=N/C(=S)Nc1ncc(C(F)(F)F)cc1Cl	49.3% (inactive)

SMILES	activity change vs negative control
N#C/C(=N/Nc1ccc([N+](=O)[O-])cc1)C(=N)N1CCCCC1	17% (inactive)
Cc1ccc(OCC(=O)NC(=S)Nc2ccc(Br)cn2)cc1	33.8% (inactive)
CCOC(=O)C1=NN(C(=O)c2ccc(C)cc2)C(O)(c2ccc(Cl)cc2)C1 (centres undefined)	110% (inactive)
CC(C)OC(=O)CSc1nnc(C2CCCCC2)n1N	6% (inactive)
Cc1ccc(N=Cc2cc(Cl)cc(Cl)c2O)nc1	53.9% (inactive)
O=C(N/N=C/c1ccccn1)c1cc(-c2ccc(Br)cc2)nc2ccccc12	-4.7% (active)
Nc1nc2c(s1)CCc1c-2cnn1-c1ccccc1	-0.2% (active)
CCOC(=O)/C(C)=N/NC(=O)c1ccc([N+](=O)[O-])cc1	40.5% (inactive)
N#Cc1c(NC(=O)c2cc(-n3cnnc3)ccc2Cl)sc2c1CCCC2	13% (inactive)
Oc1c(Br)cc(Br)cc1C=Nc1cccc2ncccc12	52.3% (inactive)
Cc1cc(C)n(-c2nc3sc4c(c3c(=O)[nH]2)CCCC4)n1	28% (inactive)
Cc1cc(F)c(F)c(C(=O)N2CCOCC2)c1	7.3% (inactive)
O=c1c2ccc(Cl)cc2[nH]c(=S)n1CCC1=CCCCC1	32.4% (inactive)
O=C(NCc1cccnc1)c1ccc(NS(=O)(=O)c2ccc(F)cc2)cc1	17% (inactive)
COc1cccc(C(=O)Nc2cccc(-c3ccc(N4CCOCC4)nn3)c2)c1	5.2% (inactive)
CCC(c1nnc(SCC(=O)NCCc2ccc(Cl)cc2Cl)o1)N(C)C (centres undefined)	-0.1% (active)
CCOC(=O)c1sc2nc(C)nc(SCC(=O)N(C)C3CCS(=O)(=O)C3)c2c1C (centres undefined)	20.9% (inactive)
Cc1ccc(OC(=O)c2sc3ncn(C)c(=O)c3c2C)cc1	-1.4% (active)
O=C(NN1C(=O)C2C(c3ccccc3)C=CC(c3ccccc3)C2C1=O)c1ccncc1 (centres undefined)	-13% (active)
COC(=O)c1ccc(C2C(C#N)=C(N)Oc3cc(O)ccc32)cc1 (centres undefined)	12.7% (inactive)
CCOc1cc(N2CCOCC2)c(OCC)cc1NC(=O)CCC1CCCC1	104% (inactive)
Cc1ccc(-n2ncc3c(SCC(=O)NNC(=O)c4ccco4)ncnc32)cc1	35.7% (inactive)
CCOc1ccc(NC(=S)NS(=O)(=O)c2cc(Br)ccc2OCC)cc1	50.4% (inactive)
Cc1ccc(-c2nc3c(Cl)cc(Cl)cc3c(=O)n2O)cc1	164% (inactive)
